# Test results taken from PubChem BioAssay (NCI).
# The panel holds about 79,000 compounds, 15% with a hit somewhere; the sample as a whole holds those more often. A number with no mark means an inactive call. Active and inactive are the calls of the source. Rule as the data show it: active = growth inhibition above about 70%; inactive = the rest.
# Tests used:
# [1] = NCI Yeast Anticancer Drug Screen. Data for the rad52 strain (AID 147);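 also: 0% = growth of vehicle-treated control cultures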; settings: S. cerevisiae rad52 mutant growth inhibition, hits give high values
# How it was run: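 Genetically altered yeast (DNA damage repair defect) treated with compound; inhibition calculated relative to vehicle.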
# [2] = NCI Yeast Anticancer Drug Screen. Data for the wt1 strain (AID 149);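 also: 0% = growth of vehicle-treated wt1 cultures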; settings: S. cerevisiae wt1 strain (SPY 50644) growth inhibition, hits give high values
# How it was run: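 Vehicle-normalised growth inhibition; strain wt1; compound exposure.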
# [3] = NCI Yeast Anticancer Drug Screen. Data for the rad50EPP+ strain (AID 151);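 also: 0% = growth of vehicle-treated control cultures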; settings: S. cerevisiae rad50 mutant strain, hits give high values
# How it was run: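 Strain rad50EPP+; compound exposure; % growth inhibition vs vehicle.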
# [4] = NCI Yeast Anticancer Drug Screen. Data for the rad50 strain (AID 155);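 also: 0% = growth of vehicle-only cultures of the same strain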; settings: S. cerevisiae rad50 strain growth inhibition, hits give high values
# How it was run: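 A DNA repair-deficient yeast mutant serves as the test organism; compound-induced growth inhibition is calculated against vehicle-treated cells.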
# [5] = NCI Yeast Anticancer Drug Screen. Data for the mec2-1 strain (AID 157); settings: S. cerevisiae mec2-1 strain, hits give high values
# How it was run: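 Cells of the genetically defined mec2-1 yeast strain are incubated with test compound. Inhibition of growth is calculated against vehicle-treated controls.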
# [6] = NCI Yeast Anticancer Drug Screen. Data for the rad14 strain (AID 159);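 also: 0% = growth of vehicle-treated control cultures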; settings: S. cerevisiae rad14 strain growth inhibition, hits give high values
# How it was run: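 Vehicle-treated cultures served as the baseline for growth inhibition of a DNA repair-mutant yeast strain exposed to each compound.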
# [7] = NCI Yeast Anticancer Drug Screen. Data for the sgs1 mgt1 strain (AID 161);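 also: 0% = growth of cultures given vehicle only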; settings: S. cerevisiae sgs1 mgt1 strain, hits give high values
# How it was run: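 Read-out: growth inhibition vs vehicle controls. Cells: mutant yeast strain deficient in DNA damage repair.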
# [8] = NCI Yeast Anticancer Drug Screen. Data for the CLN2oe strain (AID 163);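 also: 0% = growth of vehicle-only control cultures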; settings: S. cerevisiae CLN2oe strain, hits give high values
# How it was run: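 Strain altered in cell-cycle control, incubated with compound; growth compared to solvent-treated controls.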
# [9] = NCI Yeast Anticancer Drug Screen. Data for the cln2 rad14 strain (AID 165);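 also: 0% = growth equal to vehicle treated cultures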; settings: S. cerevisiae cln2 rad14 strain, hits give high values
# How it was run: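 The screen exposed genetically defined yeast (cln2 rad14) to test compounds and scored growth inhibition relative to vehicle-treated controls.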
# [10] = NCI Yeast Anticancer Drug Screen. Data for the bub3 strain (AID 167); settings: S. cerevisiae bub3 mutant strain, hits give high values
# How it was run: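 Inhibition values come from growth of compound-treated mutant yeast normalised to vehicle-treated controls.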
# [11] = NCI Yeast Anticancer Drug Screen. Data for the wt2 strain (AID 169);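 also: 0% = growth of vehicle-treated yeast cultures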; settings: S. cerevisiae wt2 strain growth inhibition, hits give high values
# How it was run: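 Steps: yeast strain treated with compound; growth recorded; inhibition calculated relative to cultures given vehicle alone.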
# [12] = NCI Yeast Anticancer Drug Screen. Data for the mlh1 strain (AID 171);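 also: 0% = growth of vehicle-treated control cultures of the same strain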; settings: S. cerevisiae mlh1 strain growth inhibition, hits give high values
# How it was run: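 Yeast screen: mutant strain plus compound, growth scored against vehicle control wells.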
# [13] = NCI Yeast Anticancer Drug Screen. Data for the sgs1 strain (AID 173);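 also: 0% = growth of vehicle-only control cultures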; settings: S. cerevisiae sgs1 mutant, hits give high values
# How it was run: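 Inhibition of yeast growth served as the measure. The mutant strain was treated with each compound, and growth was normalised to cultures receiving vehicle alone.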
# [14] = NCI Yeast Anticancer Drug Screen. Data for the mlh1 rad18 strain (AID 175); settings: S. cerevisiae mlh1 rad18 strain growth inhibition, hits give high values
# How it was run: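 Compound-treated yeast growth, normalised to vehicle controls. Strain bears defined DNA repair mutations.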
# [15] = NCI Yeast Anticancer Drug Screen. Data for the rad18 strain (AID 177); settings: S. cerevisiae rad18 mutant growth inhibition, hits give high values
# How it was run: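 Inhibition values reflect reduced yeast growth compared with vehicle-treated controls, using a strain engineered with a DNA damage repair defect.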
# [16] = at 5.0 µM (retest, dose inferred, filed as 0.5)
# [17] = at 50.0 µM (retest, dose inferred, filed as 5.0)
smiles,measurement,setting,value
O=C(/N=N/C(=O)Oc1ccccc1)Oc1ccccc1,growth inhibition,[1]; at 1.2 µM,-49%
same,growth inhibition,[1]; at 3.7 µM,-54%
same,growth inhibition,[1]; at 11.0 µM,-52%
same,growth inhibition,[1]; at 33.0 µM,-38%
same,growth inhibition,[1]; at 100.0 µM,24%
same,growth inhibition,[2]; at 1.2 µM,-57%
same,growth inhibition,[2]; at 3.7 µM,-51%
same,growth inhibition,[2]; at 11.0 µM,-46%
same,growth inhibition,[2]; at 33.0 µM,-32%
same,growth inhibition,[2]; at 100.0 µM,37%
same,growth inhibition,[3]; at 1.2 µM,-87%
same,growth inhibition,[3]; at 3.7 µM,-110%
same,growth inhibition,[3]; at 11.0 µM,-106%
same,growth inhibition,[3]; at 33.0 µM,-46%
same,growth inhibition,[3]; at 100.0 µM,-82%
same,growth inhibition,[4]; at 1.2 µM,-81%
same,growth inhibition,[4]; at 3.7 µM,-66%
same,growth inhibition,[4]; [16],30%
same,growth inhibition,[4]; at 11.0 µM,-107%
same,growth inhibition,[4]; at 33.0 µM,-40%
same,growth inhibition,[4]; [17],96% (active)
same,growth inhibition,[4]; at 50.0 µM,56.4%
same,growth inhibition,[4]; at 100.0 µM,45%
same,growth inhibition,[5]; at 1.2 µM,-97%
same,growth inhibition,[5]; at 3.7 µM,-47%
same,growth inhibition,[5]; [16],53%
same,growth inhibition,[5]; at 11.0 µM,-87%
same,growth inhibition,[5]; at 33.0 µM,-52%
same,growth inhibition,[5]; [17],97% (active)
same,growth inhibition,[5]; at 50.0 µM,8.5%
same,growth inhibition,[5]; at 100.0 µM,-16%
same,growth inhibition,[6]; at 1.2 µM,-26%
same,growth inhibition,[6]; at 3.7 µM,-26%
same,growth inhibition,[6]; at 11.0 µM,-10%
same,growth inhibition,[6]; at 33.0 µM,-15%
same,growth inhibition,[6]; at 100.0 µM,5%
same,growth inhibition,[7]; [16],-29%
same,growth inhibition,[7]; [17],39%
same,growth inhibition,[7]; at 50.0 µM,48.6%
same,growth inhibition,[8]; at 1.2 µM,9%
same,growth inhibition,[8]; at 3.7 µM,22%
same,growth inhibition,[8]; at 11.0 µM,16%
same,growth inhibition,[8]; at 33.0 µM,40%
same,growth inhibition,[8]; at 100.0 µM,40%
same,growth inhibition,[9]; [16],5%
same,growth inhibition,[9]; [17],59%
same,growth inhibition,[9]; at 50.0 µM,43.6%
same,growth inhibition,[10]; at 1.2 µM,-25%
same,growth inhibition,[10]; at 3.7 µM,-29%
same,growth inhibition,[10]; [16],50%
same,growth inhibition,[10]; at 11.0 µM,-17%
same,growth inhibition,[10]; at 33.0 µM,2%
same,growth inhibition,[10]; [17],69%
same,growth inhibition,[10]; at 50.0 µM,55%
same,growth inhibition,[10]; at 100.0 µM,65%
same,growth inhibition,[11]; at 1.2 µM,-46%
same,growth inhibition,[11]; at 3.7 µM,-48%
same,growth inhibition,[11]; at 11.0 µM,-54%
same,growth inhibition,[11]; at 33.0 µM,-39%
same,growth inhibition,[11]; at 100.0 µM,48%
same,growth inhibition,[12]; at 1.2 µM,-70%
same,growth inhibition,[12]; at 3.7 µM,-85%
same,growth inhibition,[12]; at 11.0 µM,-78%
same,growth inhibition,[12]; at 33.0 µM,-44%
same,growth inhibition,[12]; at 100.0 µM,3%
same,growth inhibition,[13]; at 1.2 µM,-78%
same,growth inhibition,[13]; at 3.7 µM,-80%
same,growth inhibition,[13]; at 11.0 µM,-35%
same,growth inhibition,[13]; at 33.0 µM,-27%
same,growth inhibition,[13]; at 100.0 µM,59%
same,growth inhibition,[14]; [16],44%
same,growth inhibition,[14]; [17],98% (active)
same,growth inhibition,[14]; at 50.0 µM,49%
same,growth inhibition,[15]; at 1.2 µM,-44%
same,growth inhibition,[15]; at 3.7 µM,-72%
same,growth inhibition,[15]; at 11.0 µM,-72%
same,growth inhibition,[15]; at 33.0 µM,-58%
same,growth inhibition,[15]; at 100.0 µM,45%
N#[N+]c1c([O-])c2ccccc2c2ccccc12,growth inhibition,[1]; at 1.2 µM,13%
same,growth inhibition,[1]; at 3.7 µM,23%
same,growth inhibition,[1]; at 11.0 µM,82% (active)
same,growth inhibition,[1]; at 33.0 µM,97% (active)
same,growth inhibition,[1]; at 100.0 µM,97% (active)
same,growth inhibition,[2]; at 1.2 µM,3%
same,growth inhibition,[2]; at 3.7 µM,4%
same,growth inhibition,[2]; at 11.0 µM,15%
same,growth inhibition,[2]; at 33.0 µM,30%
same,growth inhibition,[2]; at 100.0 µM,97% (active)
same,growth inhibition,[3]; at 1.2 µM,13%
same,growth inhibition,[3]; at 3.7 µM,32%
same,growth inhibition,[3]; at 11.0 µM,84% (active)
same,growth inhibition,[3]; at 33.0 µM,96% (active)
same,growth inhibition,[3]; at 100.0 µM,96% (active)
same,growth inhibition,[4]; at 1.2 µM,22%
same,growth inhibition,[4]; at 3.7 µM,46%
same,growth inhibition,[4]; [16],-23%
same,growth inhibition,[4]; at 11.0 µM,85% (active)
same,growth inhibition,[4]; at 33.0 µM,96% (active)
same,growth inhibition,[4]; [17],35%
same,growth inhibition,[4]; at 50.0 µM,92.7% (active)
same,growth inhibition,[4]; at 100.0 µM,96% (active)
same,growth inhibition,[5]; at 1.2 µM,0%
same,growth inhibition,[5]; at 3.7 µM,0%
same,growth inhibition,[5]; [16],-1%
same,growth inhibition,[5]; at 11.0 µM,7%
same,growth inhibition,[5]; at 33.0 µM,60%
same,growth inhibition,[5]; [17],36%
same,growth inhibition,[5]; at 50.0 µM,48.6%
same,growth inhibition,[5]; at 100.0 µM,97% (active)
same,growth inhibition,[6]; at 1.2 µM,3%
same,growth inhibition,[6]; at 3.7 µM,17%
same,growth inhibition,[6]; at 11.0 µM,25%
same,growth inhibition,[6]; at 33.0 µM,80% (active)
same,growth inhibition,[6]; at 100.0 µM,97% (active)
same,growth inhibition,[7]; [16],-5%
same,growth inhibition,[7]; [17],16%
same,growth inhibition,[7]; at 50.0 µM,76.2% (active)
same,growth inhibition,[8]; at 1.2 µM,4%
same,growth inhibition,[8]; at 3.7 µM,8%
same,growth inhibition,[8]; at 11.0 µM,18%
same,growth inhibition,[8]; at 33.0 µM,42%
same,growth inhibition,[8]; at 100.0 µM,95% (active)
same,growth inhibition,[9]; [16],-41%
same,growth inhibition,[9]; [17],2%
same,growth inhibition,[9]; at 50.0 µM,47.5%
same,growth inhibition,[10]; at 1.2 µM,12%
same,growth inhibition,[10]; at 3.7 µM,10%
same,growth inhibition,[10]; [16],-14%
same,growth inhibition,[10]; at 11.0 µM,24%
same,growth inhibition,[10]; at 33.0 µM,54%
same,growth inhibition,[10]; [17],22%
same,growth inhibition,[10]; at 50.0 µM,44%
same,growth inhibition,[10]; at 100.0 µM,95% (active)
same,growth inhibition,[11]; at 1.2 µM,2%
same,growth inhibition,[11]; at 3.7 µM,5%
same,growth inhibition,[11]; at 11.0 µM,12%
same,growth inhibition,[11]; at 33.0 µM,60%
same,growth inhibition,[11]; at 100.0 µM,98% (active)
same,growth inhibition,[12]; at 1.2 µM,-1%
same,growth inhibition,[12]; at 3.7 µM,-1%
same,growth inhibition,[12]; at 11.0 µM,20%
same,growth inhibition,[12]; at 33.0 µM,65%
same,growth inhibition,[12]; at 100.0 µM,97% (active)
same,growth inhibition,[13]; at 1.2 µM,0%
same,growth inhibition,[13]; at 3.7 µM,4%
same,growth inhibition,[13]; at 11.0 µM,20%
same,growth inhibition,[13]; at 33.0 µM,82% (active)
same,growth inhibition,[13]; at 100.0 µM,97% (active)
same,growth inhibition,[14]; [16],-29%
same,growth inhibition,[14]; [17],50%
same,growth inhibition,[14]; at 50.0 µM,86% (active)
same,growth inhibition,[15]; at 1.2 µM,30%
same,growth inhibition,[15]; at 3.7 µM,50%
same,growth inhibition,[15]; at 11.0 µM,93% (active)
same,growth inhibition,[15]; at 33.0 µM,98% (active)
same,growth inhibition,[15]; at 100.0 µM,96% (active)
